# Measured values: PubChem BioAssay AID431 (Sanford-Burnham Center for Chemical Genomics, 2006)
# Hit rate of the full screen: of about 63,000 compounds, about 1,100 (1.7%) were called active. This is one part of a sample in which actives are shown more often than they occur.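 How the source made its calls: active means compounds whose percent cytotoxicity in the single-dose primary screen, scaled between solvent and toxic-drug controls, exceeds 50; inactive means the rest.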 Potency and affinity values are given separately.
# Assay: cytotoxicity in KRAS-transformed pancreatic duct cells, primary screen, cell-based, fluorescence, HTS (AID 431);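 further: 0% = DMSO solvent wells and 100% = doxorubicin-treated wells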
# Settings: HPDE-C7K KRASV12 cells, Alamar Blue viability, 48 h; at 10 µM; hits give high values
row,SMILES,cytotoxicity
1,CCOC(=O)c1cccc([P+](=O)O)c1,7.5% (inactive)
2,O=P(OCC(F)(F)C(F)F)(N1CCOCC1)N1CCOCC1,-6.6% (inactive)
3,CCCNS(=O)(=O)c1ccc(OCC(=O)N2CCN(Cc3ccccc3)CC2)cc1,8% (inactive)
4,Nc1c(C(=O)NCc2ccco2)c2nc3ccccc3nc2n1Cc1ccc(F)cc1,95.8% (active)
5,O=C(C(Cc1ccccc1)NS(=O)(=O)c1ccc(F)cc1)N1CCC2(CC1)OCCO2 (centres undefined),10.2% (inactive)
6,C=CCN1C(=O)C2(C(C(=O)OCC)=C(N)Oc3ccccc32)C2=C1CCCC2=O (centres undefined),-6.6% (inactive)
7,O=c1c2ccccc2nc(-c2cccs2)n1-c1cnccn1,15.2% (inactive)
8,Cn1c(O)c(C=NCCOc2ccc(Cl)cc2)c(=O)n(C)c1=O,-12.3% (inactive)
9,COc1ccc(Cn2c(N)c(C(=O)NCc3ccco3)c3nc4ccccc4nc32)cc1,75.2% (active)
10,COc1ccc(CCNC(=O)c2c(N)n(CCN3CCOCC3)c3nc4ccccc4nc23)cc1,76.9% (active)
11,CCn1nc(-c2cccs2)nc2c(=O)n(C)c(=O)nc1-2,127% (active)
12,CCOc1ccc(C2SCC(=O)Nc3c2c(=O)[nH]n3C2CCCCCC2)cc1 (centres undefined),-11.1% (inactive)
13,CN=C(SCc1cc2c(cc1Cl)OCO2)c1c(O)n(C)c(=O)n(C)c1=O,-13.4% (inactive)
14,CCn1nc(-c2ccccc2)nc2c(=O)n(C)c(=O)nc1-2,123% (active)
15,CC(C)[C@@]1(NC(=O)[C@@H]2C[C@@H]3c4cccc5[nH]cc(c45)C[C@H]3N(C)C2)O[C@@]2(O)[C@@H]3CCCN3C(=O)[C@H](Cc3ccccc3)N2C1=O,77.9% (active)
16,CCc1nc2ccccc2c(=O)n1-c1cccc(OC)c1,-14% (inactive)
17,COc1ccc(-n2c(SC)nc3ccccc3c2=O)cc1,-4.7% (inactive)
18,Cc1ccc2c(c1)C(c1ccccc1)NCC(=O)N2 (centres undefined),2.7% (inactive)
19,C=CCn1c(O)c(C(C)=NCCN2CCOCC2)c(=O)[nH]c1=O,3.7% (inactive)
20,CC1SC2(CN3CCC2CC3)NC1=O (centres undefined),-32% (inactive)

row,SMILES,cytotoxicity
1,CC(C)[C@@]1(NC(=O)[C@@H]2C=C3c4cccc5[nH]cc(c45)C[C@H]3N(C)C2)O[C@@]2(O)[C@@H]3CCCN3C(=O)[C@H](Cc3ccccc3)N2C1=O,29.5% (inactive)
2,CC(=NCc1ccc(F)cc1)c1c(O)n(C)c(=O)n(C)c1=O,37.8% (inactive)
3,CC(C)CCn1c(N)c(C(=O)OCC2CCCO2)c2nc3ccccc3nc21 (centres undefined),51.5% (active)
4,CC(C)OC(=O)c1c(N)n(Cc2ccco2)c2nc3ccccc3nc12,-9% (inactive)
5,CC(C)CCOC(=O)c1c(N)n(CC2CCCO2)c2nc3ccccc3nc12 (centres undefined),26.1% (inactive)
6,CCCCCn1c(N)c(C(=O)NCCN2CCOCC2)c2nc3ccccc3nc21,6.4% (inactive)
7,Cc1nc2c(-c3ccc(F)cc3)c(C)nn2c(C)c1CCC(=O)N1CCC2(CC1)OCCO2,9.4% (inactive)
8,CSC(=Nc1ccccc1)c1c(O)n(C)c(=O)n(C)c1=O,5.2% (inactive)
9,CC(C)(C)OC(=O)c1c(N)n(Cc2ccco2)c2nc3ccccc3nc12,56.1% (active)
10,CC(C)[C@H]1C(=O)N2CCC[C@H]2[C@]2(O)O[C@](NC(=O)[C@@H]3C=C4c5cccc6[nH]cc(c56)C[C@H]4N(C)C3)(C(C)C)C(=O)N12,-1.3% (inactive)
11,Nc1c(C(=O)NCCN2CCOCC2)c2nc3ccccc3nc2n1Cc1ccco1,20.7% (inactive)
12,CCCCNC(=O)c1c(N)n(CCCOC)c2nc3ccccc3nc12,47.2% (inactive)
13,Cc1ccc2c(c1)CC1(CN2C)C(=O)NC(=O)N(c2ccccc2C)C1=O (centres undefined),8.7% (inactive)
14,COc1ccc2[nH]cc(CCN(C)C)c2c1,19.9% (inactive)
15,CCCCc1ccc2[nH]cc(CCN)c2c1,89.6% (active)
16,O=c1c2ccccc2nc(CSc2ncnc3nc[nH]c23)n1-c1ccccc1,64.8% (active)
17,COCCOC(=O)c1c(N)n(Cc2ccc(OC)cc2)c2nc3ccccc3nc12,-9.2% (inactive)
18,COc1ccc(C2SCC(=O)Nc3c2c(=O)[nH]n3C2CCCCC2)cc1 (centres undefined),-1.2% (inactive)
19,CCCCc1nc(N2CCNCC2)c(C#N)c2c1CSC(C)(C)C2,71.5% (active)
20,CN(C)CCc1nc2ccccc2c(=O)n1-c1ccccc1,11.7% (inactive)

row,SMILES,cytotoxicity
1,CCCCCCn1c(N)c(C(=O)NCCN2CCOCC2)c2nc3ccccc3nc21,86.3% (active)
2,COc1ccc(Cn2c(N)c(C(=O)NCc3ccco3)c3nc4ccccc4nc32)cc1OC,3.1% (inactive)
3,COCCOC(=O)c1c(N)n(Cc2ccco2)c2nc3ccccc3nc12,15.2% (inactive)
4,CCOC(=O)c1c(N)n(Cc2ccco2)c2nc3ccccc3nc12,-13.8% (inactive)
5,CCOC(=O)c1c(N)n(CCN2CCCCC2)c2nc3ccccc3nc12,1.7% (inactive)
6,CCOc1ccc(-n2c(CC)nc3ccccc3c2=O)cc1,1.5% (inactive)
7,CCC(=NCCC1=CCCCC1)c1c(O)[nH]c(=O)[nH]c1=O,22.3% (inactive)
8,NCCc1c[nH]c2ccc(F)cc12,-7.8% (inactive)
9,Cc1ccc(S(=O)(=O)N2CN3CCN(C3)C2)cc1,11.8% (inactive)
10,COc1ccc(C2SCC(=O)Nc3c2c(=O)[nH]n3C2CCCCCC2)cc1 (centres undefined),80.4% (active)
11,Cc1ccc(CN2CCN(C)CC2)c(C)c1,14.3% (inactive)
12,CCCCn1c(N)c(C(=O)OCC2CCCO2)c2nc3ccccc3nc21 (centres undefined),34.2% (inactive)
13,COC(=O)C(O)(c1ccc2c(c1)CCCN2)C(F)(F)F (centres undefined),-24.5% (inactive)
14,O=P(C(c1ccc2c(c1)OCO2)N1CCOCC1)(N1CCOCC1)N1CCOCC1 (centres undefined),-15.1% (inactive)
15,CCCCn1c(N)c(C(=O)NCCN2CCOCC2)c2nc3ccccc3nc21,-9.3% (inactive)
16,O=P1(NC2CCCC2)COc2ccccc2OC1,-11.9% (inactive)
17,CCc1nc(N2CCNCC2)c(C#N)c2c1CSC(C)(C)C2,31.9% (inactive)
18,Cc1ccc(CN2CC3CC(C2)c2cccc(=O)n2C3)cc1 (centres undefined),-9.1% (inactive)
19,O=C(c1csc2c1CCCCC2)N1CCC2(CC1)OCCO2,-9.8% (inactive)
